We go through ten compounds from PubChem BioAssay (Tox21).

Assay [1] can be described thus: qHTS assay to identify aromatase inhibitors - cell viability counter screen (AID 743084).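 Note: cells stimulated with testosterone during compound exposure; nearly all actives have a fitted effect of over 55% in size.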 Note: potency is the fitted concentration of half-maximal effect.
In assay [2] the target is Aryl hydrocarbon receptor (Homo sapiens) (UniProt P35869). As to the kind of experiment: qHTS assay to identify small molecule that activate the aryl hydrocarbon receptor (AhR) signaling pathway (AID 743085).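 For activation: HG2L7.5c1 human HepG2 liver cells with stably integrated DRE-driven firefly reporter; series mostly up to about 70 µM.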 Note: nearly all actives have a fitted effect of over 15% in size. Note: potency is the fitted concentration of half-maximal effect. In short, it runs like this: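 24 h compound exposure, 37C, HepG2-derived HG2L7.5c1 cells with DRE-responsive luciferase. Readouts: fluorescence viability, then luminescence at room temperature after 30 min.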

The nature of assay [3]: qHTS assay to identify small molecule antagonists of the peroxisome proliferator-activated receptor gamma (PPARg) signaling pathway - cell viability counter screen (AID 743194). Note: nearly all actives have a fitted effect of over 55% in size. Note: potency is the fitted concentration of half-maximal effect. The gist of the method:
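Cytotoxicity counter screen in PPARg-bla HEK293H cells, same wells as reporter assay. Compounds plus 50 nM rosiglitazone (final) for 17 h at 37 C, then viability read by CellTiter-Glo luminescence.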

Assay [4] in a line: qHTS assay for small molecule agonists of the antioxidant response element (ARE) signaling pathway - cell viability counter screen (AID 743203; calls by dose curve; note: nearly all actives have a fitted effect of over 55% in size; note: potency is the fitted concentration of half-maximal effect). In short, it runs like this:
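Following 16 hrs of compound treatment at 37C, HepG2 cells with an ARE-controlled beta-lactamase gene were lysed with CellTiter-Glo. Luminescence was read after 30 min at room temperature.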

Assay [5] can be described thus: qHTS assay for small molecule activators of the heat shock response signaling pathway - cell viability counter screen (AID 743209). Note: nearly all actives have a fitted effect of over 50% in size. Note: potency is the fitted concentration of half-maximal effect. The gist of the method: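 Readout: CellTiter-Glo luminescence, 30 min at room temperature. System: HSE-bla HeLa cells, 1500/well, plated overnight. Treatment: compounds in DMSO, 5 h at 37 C.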
A short description of assay [6]: qHTS assay to identify small molecule agonists of the peroxisome proliferator-activated receptor delta (PPARd) signaling pathway - cell viability counter screen (AID 743211). Note: nearly all actives have a fitted effect of over 55% in size. Note: potency is the fitted concentration of half-maximal effect. In short, it runs like this:
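Luminescent ATP viability assay (CellTiter-Glo, 30 min RT) in UAS-bla HEK293H cells carrying the PPAR delta reporter construct, 3000 cells/well, after a 17 h compound treatment at 37 C.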

Assay [7] in a line: qHTS assay to identify small molecule agonists of the farnesoid-X-receptor (FXR) signaling pathway - cell viability counter screen (AID 743218). Note: nearly all actives have a fitted effect of over 45% in size. Note: potency is the fitted concentration of half-maximal effect. In short, it runs like this:
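Parallel cytotoxicity test: compound-treated (16 h, 37 C) HEK 293T FXR-bla reporter cells were lysed with CellTiter-Glo and luminescence recorded.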

Assay [8] can be described thus: qHTS assay to identify small molecule antagonists of the farnesoid-X-receptor (FXR) signaling pathway - cell viability counter screen (AID 743221; active = well fitted cell-killing curve with a large enough effect in the repeat runs, not every such curve was filed as active; note: nearly all actives have a fitted effect of over 50% in size; note: potency is the fitted concentration of half-maximal effect). The gist of the method:
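In GeneBLAzer FXR-UAS-bla HEK 293T cells stimulated with 50 uM chenodeoxycholic acid (final), compounds acted for 16 h at 37 C. Viability was assessed afterwards by CellTiter-Glo luminescence.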

Assay [9] in a line: qHTS assay to identify small molecule that activate the aryl hydrocarbon receptor (AhR) signaling pathway - cell viability counter screen (AID 743086).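 Note: HepG2 liver cells carrying the AhR DRE luciferase reporter; series mostly up to about 70 µM; nearly all actives have a fitted effect of over 45% in size.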 In short, it runs like this: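 HepG2-AhR-luc (HG2L7.5c1) cells, 4000/well, treated 24 h at 37 C with compound; viability measured as CellTiter-Fluor fluorescence after 30 min in the same wells as the luciferase read.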
Assay [10] addresses Peroxisome proliferator-activated receptor gamma (Homo sapiens) (UniProt P37231). Kind of assay: qHTS assay to identify small molecule agonists of the peroxisome proliferator-activated receptor gamma (PPARg) signaling pathway (AID 743094; active = well fitted activation curve with a large enough effect in the signal ratio in the repeat runs, not every such curve was filed as active; the % refers to the signal ratio; note: potency is the fitted concentration of half-maximal effect). In short, it runs like this: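 Compounds dissolved in DMSO were added to PPARg UAS-bla HEK293H cells for 17 h at 37C, and reporter expression was quantified by fluorescence intensity after 1 h with LiveBLAzer B/G FRET substrate.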

Assay [11] shares this target. As to the kind of experiment: qHTS assay to identify small molecule antagonists of the peroxisome proliferator-activated receptor gamma (PPARg) signaling pathway (AID 743191; calls by dose curve; note: nearly all actives have a fitted effect of over 30% in size; note: potency is the fitted concentration of half-maximal effect). In short, it runs like this:
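GeneBLAzer PPARg UAS-bla HEK293H cells, 5 h post-plating, exposed to compounds 17 h at 37C. LiveBLAzer B/G FRET substrate added for 1 h at room temperature; beta-lactamase reporter read by fluorescence intensity.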

The nature of assay [12]: qHTS assay for small molecule activators of the heat shock response signaling pathway (AID 743210; active = well fitted activation curve with a large enough effect in the signal ratio in the repeat runs, with a control signal flat, not every such curve was filed as active; the % refers to the signal ratio;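 note: HeLa cells with beta-lactamase reporter driven by heat shock elements; series mostly up to about 63 µM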). The gist of the method: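 Quantitative high-throughput format using an engineered HeLa line in which heat shock response elements drive beta-lactamase; after 5 h with compound, cells received a B/G FRET substrate and fluorescence was read.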
A short description of assay [13]: qHTS assay to identify small molecule antagonists of the peroxisome proliferator-activated receptor delta (PPARd) signaling pathway - cell viability counter screen (AID 743213). Note: nearly all actives have a fitted effect of over 50% in size. Note: potency is the fitted concentration of half-maximal effect. In short, it runs like this: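 Cytotoxicity counter screen: CellTiter-Glo luminescence read 30 min after addition, in the same wells as the reporter assay. There, PPARd UAS-bla HEK293H cells (3000/well) were treated 17 h at 37 C with compound and 300 nM L165041.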

Assay [14] deals with Bile acid receptor (Homo sapiens) (UniProt Q96RI1). As to the kind of experiment: qHTS assay to identify small molecule antagonists of the farnesoid-X-receptor (FXR) signaling pathway (AID 743217; active = well fitted inhibition curve with a large enough effect in the signal ratio in the repeat runs, not every such curve was filed as active; the % refers to the signal ratio). In short, it runs like this: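 GeneBLAzer FXR-UAS-bla HEK 293T, CDCA-stimulated (50 uM final). Compound treatment 16 h, 37 °C. Detection: beta-lactamase cleavage of B/G FRET substrate, fluorescence.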

Assay [15] deals with Vitamin D3 receptor (Homo sapiens) (UniProt P11473). As to the kind of experiment: qHTS assay to identify small molecule agonists of the vitamin D receptor (VDR) signaling pathway (AID 743222; calls by dose curve). The gist of the method:
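In VDR-bla cells, compound-induced beta-lactamase expression is quantified by FRET substrate fluorescence. Treatment lasts 16 h at 37C; substrate develops 2 h at room temperature.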

Assay [16] deals with Bile acid receptor (Homo sapiens) (UniProt Q96RI1). Kind of assay: qHTS assay to identify small molecule agonists of the farnesoid-X-receptor (FXR) signaling pathway (AID 743220; active = well fitted activation curve with a large enough effect in the signal ratio in the repeat runs, not every such curve was filed as active; the % refers to the signal ratio). The gist of the method: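 Beta-lactamase reporter under UAS control in GeneBLAzer FXR HEK 293T cells (5000/well) measured with LiveBLAzer FRET substrate after 2 h at room temperature. Compound exposure lasted 16 h at 37C.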

A short description of assay [17]: qHTS assay for small molecule agonists of the antioxidant response element (ARE) signaling pathway (AID 743202; active = well fitted activation curve with a large enough effect in the signal ratio in the repeat runs, not every such curve was filed as active; the % refers to the signal ratio; note: potency is the fitted concentration of half-maximal effect). In short, it runs like this: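 Agonist mode reporter screen: HepG2 cells with ARE-controlled beta-lactamase are incubated with test compounds for 16 h at 37 C, and beta-lactamase activity is measured as fluorescence of cleaved B/G FRET substrate.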
Assay [18] has as its target Vitamin D3 receptor (Homo sapiens) (UniProt P11473). Kind of assay: qHTS assay to identify small molecule antagonists of the vitamin D receptor (VDR) signaling pathway (AID 743223; active = well fitted inhibition curve with a large enough effect in the signal ratio in the repeat runs, not every such curve was filed as active; the % refers to the signal ratio; note: potency is the fitted concentration of half-maximal effect). In short, it runs like this: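 Agonist 1alpha,25-dihydroxyvitamin D3 (3 nM in well) was added with each compound to VDR-bla cells preincubated 4 h. Cells stood 16 h at 37C, then FRET substrate 2 h at room temperature; fluorescence intensity recorded.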

For assay [19], the target named is Peroxisome proliferator-activated receptor delta (Homo sapiens) (UniProt Q03181). Kind of assay: qHTS assay to identify small molecule agonists of the peroxisome proliferator-activated receptor delta (PPARd) signaling pathway (AID 743212; calls by dose curve). The gist of the method:
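Quantitative high-throughput agonist screen in a HEK293H beta-lactamase reporter line under UAS control. Compounds in DMSO, at 37 C. Fluorescence read after 2 h with FRET substrate at room temperature.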

Inconclusive results are not listed. The source made the active and inactive calls. Unless noted, calls come from the whole dose curve; as a rule, active = well fitted curve in the direction sought with a large enough effect in the repeat runs; inconclusive = weak or mixed curves; inactive = no such curve, though single readings can be large; an effect the other way counts as inactive or inconclusive.

Chain of Vitamin D3 receptor (Homo sapiens) (P11473 whole entry, looked up): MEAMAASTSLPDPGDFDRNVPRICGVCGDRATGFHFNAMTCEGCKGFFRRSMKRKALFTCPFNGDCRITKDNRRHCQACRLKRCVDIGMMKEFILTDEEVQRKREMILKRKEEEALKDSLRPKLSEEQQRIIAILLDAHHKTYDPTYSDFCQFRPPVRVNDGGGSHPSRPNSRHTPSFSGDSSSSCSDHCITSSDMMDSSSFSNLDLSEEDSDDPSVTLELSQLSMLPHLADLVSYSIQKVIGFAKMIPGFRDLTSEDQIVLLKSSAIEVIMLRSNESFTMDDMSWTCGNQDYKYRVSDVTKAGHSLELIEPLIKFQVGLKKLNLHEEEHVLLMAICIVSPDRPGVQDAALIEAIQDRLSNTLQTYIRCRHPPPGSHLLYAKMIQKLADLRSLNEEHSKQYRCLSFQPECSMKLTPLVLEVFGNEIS
Chain of Bile acid receptor (Homo sapiens) (Q96RI1 whole entry, looked up): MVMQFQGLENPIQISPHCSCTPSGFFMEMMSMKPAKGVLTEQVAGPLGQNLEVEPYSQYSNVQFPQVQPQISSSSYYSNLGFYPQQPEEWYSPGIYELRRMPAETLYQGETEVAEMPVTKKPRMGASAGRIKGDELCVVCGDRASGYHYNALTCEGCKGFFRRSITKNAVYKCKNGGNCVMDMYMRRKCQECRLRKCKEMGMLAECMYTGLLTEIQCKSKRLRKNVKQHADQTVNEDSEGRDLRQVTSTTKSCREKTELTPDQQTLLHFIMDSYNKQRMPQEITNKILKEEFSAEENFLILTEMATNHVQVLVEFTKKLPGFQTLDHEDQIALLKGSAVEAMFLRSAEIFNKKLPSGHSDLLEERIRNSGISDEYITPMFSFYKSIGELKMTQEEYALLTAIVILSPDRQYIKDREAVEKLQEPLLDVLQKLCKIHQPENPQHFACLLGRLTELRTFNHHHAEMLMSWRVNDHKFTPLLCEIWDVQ
Chain of Peroxisome proliferator-activated receptor gamma (Homo sapiens) (P37231 whole entry, looked up): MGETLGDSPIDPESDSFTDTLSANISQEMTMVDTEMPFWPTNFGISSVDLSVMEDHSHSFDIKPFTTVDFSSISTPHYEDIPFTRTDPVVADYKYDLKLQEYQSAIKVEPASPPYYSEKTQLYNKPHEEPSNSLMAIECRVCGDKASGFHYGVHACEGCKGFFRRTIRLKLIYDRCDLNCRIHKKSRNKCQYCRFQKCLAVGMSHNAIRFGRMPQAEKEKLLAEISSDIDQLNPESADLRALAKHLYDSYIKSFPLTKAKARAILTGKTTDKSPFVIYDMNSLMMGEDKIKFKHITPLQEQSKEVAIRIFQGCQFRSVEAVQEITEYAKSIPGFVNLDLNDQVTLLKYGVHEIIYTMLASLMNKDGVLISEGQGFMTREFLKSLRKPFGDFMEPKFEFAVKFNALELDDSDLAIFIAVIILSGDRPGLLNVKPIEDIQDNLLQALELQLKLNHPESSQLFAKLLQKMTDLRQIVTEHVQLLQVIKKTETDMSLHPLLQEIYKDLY
Chain of Peroxisome proliferator-activated receptor delta (Homo sapiens) (Q03181 whole entry, looked up): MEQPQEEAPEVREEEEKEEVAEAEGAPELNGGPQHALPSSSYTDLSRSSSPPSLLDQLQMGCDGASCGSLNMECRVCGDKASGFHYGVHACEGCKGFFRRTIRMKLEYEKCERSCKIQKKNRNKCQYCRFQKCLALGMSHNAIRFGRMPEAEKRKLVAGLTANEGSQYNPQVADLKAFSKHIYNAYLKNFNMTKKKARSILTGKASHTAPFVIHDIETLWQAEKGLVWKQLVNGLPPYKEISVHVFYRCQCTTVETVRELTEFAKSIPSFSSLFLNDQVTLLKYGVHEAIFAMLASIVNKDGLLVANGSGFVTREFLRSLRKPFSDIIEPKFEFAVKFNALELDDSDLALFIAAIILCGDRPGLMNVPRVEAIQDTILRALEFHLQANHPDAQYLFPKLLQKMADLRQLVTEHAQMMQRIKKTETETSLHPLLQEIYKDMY
Chain of Aryl hydrocarbon receptor (Homo sapiens) (P35869 whole entry, looked up): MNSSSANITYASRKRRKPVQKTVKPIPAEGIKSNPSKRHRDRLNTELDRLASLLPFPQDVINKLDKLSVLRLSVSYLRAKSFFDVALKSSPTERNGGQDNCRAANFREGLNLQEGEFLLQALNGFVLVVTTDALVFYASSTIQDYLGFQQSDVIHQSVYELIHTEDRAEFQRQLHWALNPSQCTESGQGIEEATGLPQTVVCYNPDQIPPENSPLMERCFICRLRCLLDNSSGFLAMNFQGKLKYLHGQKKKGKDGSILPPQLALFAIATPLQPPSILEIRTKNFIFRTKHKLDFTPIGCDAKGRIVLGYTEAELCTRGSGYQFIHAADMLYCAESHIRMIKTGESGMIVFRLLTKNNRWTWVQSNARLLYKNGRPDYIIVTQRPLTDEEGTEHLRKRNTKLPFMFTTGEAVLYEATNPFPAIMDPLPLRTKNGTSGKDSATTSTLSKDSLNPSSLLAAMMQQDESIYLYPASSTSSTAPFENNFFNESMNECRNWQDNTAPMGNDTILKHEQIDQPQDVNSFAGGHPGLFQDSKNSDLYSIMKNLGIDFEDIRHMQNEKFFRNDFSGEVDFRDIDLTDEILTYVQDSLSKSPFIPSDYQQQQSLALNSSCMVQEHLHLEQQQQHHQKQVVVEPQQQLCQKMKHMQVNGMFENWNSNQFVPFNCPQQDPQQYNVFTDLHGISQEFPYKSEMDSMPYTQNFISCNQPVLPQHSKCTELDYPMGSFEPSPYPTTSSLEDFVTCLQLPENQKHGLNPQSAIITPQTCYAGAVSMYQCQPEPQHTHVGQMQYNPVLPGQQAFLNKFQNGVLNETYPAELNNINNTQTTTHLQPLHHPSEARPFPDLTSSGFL

As for `CCCCCCCCCCn1cc[n+](CCCCCCCCCC)c1C`, the Potency in assay [1] is 24.4 µM (active); in assay [3] it was 6.93 µM (active); in assay [4], 19.4 µM (active); in assay [5] it was 21.9 µM (active); in assay [6], 7.77 µM (active); in assay [7] it was 39 µM (active). Besides, the Potency in [8] is 34.7 µM (active). Besides, the Potency result in [2] was “inactive”.
Turning to `Cc1onc(-c2ccccc2Cl)c1C(=O)N[C@@H]1C(=O)N2[C@@H]1SC(C)(C)[C@@H]2C(=O)O`, the Potency entry in assay [1], in assay [9], in [10], in assay [11], in assay [3] and in [4] was “inactive” each time. The Potency entry in [5], in [12], in [6], in assay [13], in assay [14] and in [7] was “inactive” throughout. Moreover, the Potency entry in [8] and in assay [15] was “inactive” in each case.
As to `N=C1N=C(N)c2cc3ccccc3cc21`, the Potency in [1] was 61.1 µM (active); in assay [2], 11.2 µM (active); in assay [3], 54.9 µM (active); in [4], 43.3 µM (active); in assay [5] it was 25.9 µM (active); in [7], 44.8 µM (active). Also, the Potency in [8] was 54.9 µM (active).
In the case of `CCN(C(=O)c1cc(C)cc(OC[C@H](C)Nc2ccncc2)c1)C(C)C`, the Potency result in assay [1], in [2], in assay [3], in assay [4], in assay [5] and in assay [6] was “inactive” each time. Further, the Potency entry in assay [13], in assay [7], in assay [16] and in assay [8] was “inactive” throughout.
As to `CCC1OCC(COc2ccc(Oc3ccccc3)cc2)O1` (stereo unspecified), the Potency result in assay [1], in [9], in assay [10], in assay [11], in [3] and in [4] was “inactive” each time. Besides, the Potency entry in assay [6], in [8], in assay [15] and in [18] was “inactive” in each case. The Potency in assay [17] is 61.1 µM (active).
For the compound `COc1cc(-c2ccc(N=C=O)c(OC)c2)ccc1N=C=O`, the Potency entry in assay [1], in assay [9], in [10], in assay [3], in [4] and in [5] was “inactive” each time. For the same compound, the Potency entry in assay [12], in [6], in assay [19], in assay [13], in [14] and in [8] was “inactive” throughout. The Potency entry in assay [15] and in assay [18] was “inactive” in each case.
Turning to `O=C1c2c(O)ccc(Nc3ccc(CCO)cc3)c2C(=O)c2c([N+](=O)[O-])ccc(O)c21`, the Potency in [1] was 54.5 µM (active); in assay [2], 6.86 µM (active); in [11] it was 54.9 µM (active). Also, the Potency entry in assay [3], in assay [5], in assay [12], in assay [6], in [19] and in assay [13] was “inactive” in each case. The Potency result in assay [14], in assay [7], in assay [16] and in assay [8] was “inactive” throughout.
Turning to `Cc1onc(-c2c(Cl)cccc2Cl)c1C(=O)N[C@@H]1C(=O)N2[C@@H]1SC(C)(C)[C@@H]2C(=O)O`, the Potency result in assay [1], in [9], in assay [10], in [11], in assay [4] and in assay [5] was “inactive” in each case. Further, the Potency entry in assay [13], in assay [7], in [8] and in [15] was “inactive” in each case.
With `Oc1ccc(C2(c3ccc(O)cc3)CC3CC2C2CCCC32)cc1` (stereo unspecified), the Potency in assay [1] was 33 µM (active); in [3], 26.5 µM (active); in assay [4], 58.7 µM (active); in [5], 52.8 µM (active); in [6], 14.9 µM (active); in [13], 23.6 µM (active). Besides, the Potency was 18.7 µM (active) in [7] and 47 µM (active) in [18]. Moreover, the Potency entry in assay [2] was “inactive”.
As to `[O-][n+]1ccccc1SSc1cccc[n+]1[O-]`, the Potency was 0.188 µM (active) in assay [1]; 0.674 µM (active) in assay [10]; 3.66 µM (active) in assay [17]; 0.13 µM (active) in [6]; 0.206 µM (active) in [13]; 0.326 µM (active) in [7]. Further, the Potency in assay [8] is 0.206 µM (active). Besides, the Potency entry in assay [2], in assay [3] and in [19] was “inactive” each time.
